Only some compounds are listed: those with a hit (about 19% of all), similar ones and a draw of the others.
HT1080NT lethal: qHTS for induction of synthetic lethality in tumor cells producing 2HG: qHTS for the HT-1080-NT fibrosarcoma cell line; HT-1080-NT fibrosarcoma viability, CellTiter-Glo ATP luminescence, 48 h; Potency, µM (highest dose often 46.1 µM), inactives show at the top dose activity, negative = less viability, most hits filed as cytotoxic; 360,000 tested, 1.6% active;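 note: NT is the 2HG producing partner of a matched IDH1 knockdown line; 0% = DMSO-treated cells and -100% = media-only wells without cells; nearly all actives have a fitted effect of over 55% in size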
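A 48-hour cytotoxicity screen used HT-1080-NT cells plated 2 hours before compound delivery. ATP-based CellTiter-Glo luminescence measured viability, normalized to DMSO and no-cell controls.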
KB-3-1 cytotox: qHTS assay for MDR1-selective chemotherapeutics: Primary screen using the parental adenocarcinoma cell KB-3-1; KB-3-1 viability, CellTiter-Glo ATP luminescence, 72 h; Potency, µM (doses to about 46.1 µM), hits mostly cytotoxic; 400,000 tested, 1.4% active; AID 1347075, 2019; note: nearly all actives have a fitted effect of over 60% in size
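Cytotoxicity measured as CellTiter-Glo luminescence after 72 h at 37 C. Compound titrations were pinned onto drug-naive KB-3-1 parental adenocarcinoma cells grown in DMEM with 10% FBS, and normalized data fitted to concentration-response curves.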
TDP1 cell CPT: qHTS for Inhibitors of human tyrosyl-DNA phosphodiesterase 1 (TDP1): qHTS in cells in presence of CPT; chicken DT40 Tdp1-/-;hTDP1 cells + 20 nM CPT, ATP luminescence, 48 h; Potency, µM (highest dose often 46.2 µM), for inactives: top-dose activity change, negative = growth inhibition, most hits filed as inhibitors; 420,000 tested, 12% active; note: nearly all actives have a fitted effect of over 55% in size
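Chicken DT40 Tdp1-/- cells complemented with human TDP1, 400 cells/well, exposed to compounds plus 20 nM camptothecin for at least 48 h at 37 C; viability read as ATP content by CellTiter-Glo luminescence.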
HT1080 IDH1KD tx: qHTS for induction of synthetic lethality in tumor cells producing 2HG: qHTS for the HT-1080-IDH1KD cell line; 360,000 tested, 2% active; Potency, µM (top dose mostly 46.1 µM), inactives show top-dose activity, negative = toxicity, usual class: cytotoxic; HT-1080 IDH1 knockdown viability, ATP luminescence, 48 h;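 note: 0% = DMSO wells and -100% = cell-free medium wells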
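% activity derives from luminescence (CellTiter-Glo), normalised to DMSO and no-cell wells. HT-1080-IDH1KD cells, 750/well, had 48 h compound exposure at 37 °C.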
TDP1 cell noCPT: qHTS for Inhibitors of human tyrosyl-DNA phosphodiesterase 1 (TDP1): qHTS in cells in absence of CPT; DT40 Tdp1-/- hTDP1 cells, no CPT, ATP luminescence, 48 h; 420,000 tested, 15% active; Potency, µM (doses to about 46.2 µM), without a hit: at the highest dose activity change, negative = growth inhibition, hits mostly inhibitors; note: nearly all actives have a fitted effect of over 55% in size
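Luminescent ATP content (CellTiter-Glo) served as the growth readout. Knockout chicken DT40 cells expressing human TDP1 were exposed to compounds without camptothecin for a minimum 48 hr at 37 °C.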
KB-V1 MDR tox: qHTS assay for MDR1-selective chemotherapeutics: Primary screen using the drug-selected MDR subline cells KB-V1; 400,000 tested, 3.4% active; Potency, µM (top dose mostly 46.1 µM), most hits filed as cytotoxic; KB-V1 MDR cells viability, CellTiter-Glo, 72 h; note: nearly all actives have a fitted effect of over 60% in size
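Potencies derive from concentration-effect curves fitted to normalized luminescence (CellTiter-Glo) of KB-V1 cells treated for 72 h at 37 degrees C in phenol-red-free DMEM containing 10% FBS.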
An asterisk follows results filed as active; i = inactive; u = inconclusive; x = no result given. Calls come from the whole dose curve; as a rule, active = well fitted curve in the direction sought with a large enough effect; inconclusive = small, poorly fitted or top-dose-only effect, or another doubt; inactive = no such curve, though single readings can be large; an effect the other way counts as inactive or inconclusive. Unless noted, % is set by controls: 0 for no effect and ±100 for the full control effect; potency is the fitted concentration of half-maximal effect.

SMILES	HT1080NT lethal	KB-3-1 cytotox	TDP1 cell CPT	HT1080 IDH1KD tx	TDP1 cell noCPT	KB-V1 MDR tox
CCCc1nc2c3ccccc3ccn2c1Cc1cccc(Cl)c1	26µM*	i	u	u	u	i
CN(C)S(=O)(=O)c1cccc(NC(=S)NCCCn2ccnc2)c1	3%	i	-15%	-8%	-20%	i
CN1CCN(c2ncnc3ccc(-c4cccnc4)cc23)CC1	x	x	16µM*	x	u	x
CCOc1ccc(CCNC(=O)c2nn(C)c3c2CSc2ccc(C)cc2-3)cc1OCC	x	i	u	x	13µM*	u
COc1ccc(-c2csc(NC(=O)CSc3nc4ccccc4c(=O)[nH]3)n2)cc1	18µM*	i	u	16µM*	u	i
NS(=O)(=O)c1ccc(CCNC(=O)C2CCN(S(=O)(=O)c3ccc(Br)s3)CC2)cc1	-2%	i	10%	-9%	-22%	i
Cc1ccc(-c2n[nH]c(=S)c3ccccc23)cc1S(=O)(=O)NCC1CCCO1 (stereo not given)	u	i	u	-11%	u	i
CCc1ccc(NC(=O)c2ccc3c(c2)c(C)c(C)n3Cc2ccccc2)cc1	x	u	5.8µM*	x	5.2µM*	8.2µM*
CCN(CC)c1ccc2cc(C(C)=O)c(=O)oc2c1	3%	i	-7%	16%	0%	i
CCCNC(=O)C1(C)CCN1C(=O)Cc1ccc(C(C)(C)C)cc1 (stereo not given)	1%	i	u	-2%	15µM*	i
Cc1ccccc1-c1nnc(C2CCN(S(=O)(=O)c3ccc(Cl)cc3)CC2)o1	x	i	5.8µM*	x	3.7µM*	i
O=[N+]([O-])c1cccc(-c2ccc(/C=N/NC(=S)NCc3ccco3)o2)c1	u	i	23µM*	u	16µM*	u
Oc1cccnc1CCc1ccccc1	u	i	13%	24%	20%	i
O=C(CSc1cn(CC(=O)N2CCCCC2)c2ccccc12)NCC1CCCO1 (stereo not given)	-9%	i	-5%	-5%	-13%	u
Cc1cnc(C(=O)Nc2cccc3cccnc23)cn1	u	5.2µM*	0.0073µM*	u	0.0092µM*	u
CCCCCCCCN1C(=O)[C@H](CC(=O)NCc2ccc(C)o2)C[C@@]2(C(=O)OCC)CCC=C12	u	i	u	u	16µM*	u
Cc1ccc(C)c(-c2csc(NC(=O)c3c(C)noc3C)n2)c1	2%	i	u	-4%	u	u
O=C(Nc1ccccc1C(=O)NCc1ccco1)c1ccco1	-1%	i	-1%	-1%	1%	u
CCn1cc(CN2CCN(Cc3ccsc3)C(CCO)C2)cn1 (stereo not given)	-2%	i	-2%	2%	15%	i

Assay outcomes from PubChem BioAssay.
